# Bioassay records from PubChem BioAssay.
# 3CLpro inhibitor: SARS-CoV 3CLpro protease inhibition. P0C6X7. recombinant SARS-CoV 3CLpro, quenched FRET peptide cleavage. inhibition, % at 6 µM. actives 0.14% (n = 290,000). AID 1706; in the data active means inhibition above about 12%
# PrPC TRFRET: inhibitors of human cell surface prion protein PrPC. P04156. TR-FRET read-out. inhibition, % at 13.8 µM. actives 0.43% (n = 370,000); in the data active means inhibition above about 24%; further: 0% = median of the test wells and 100% = reference compound wells
# PrP 5UTR inh: inhibition of PrP 5' UTR reporter expression; cell-based PrP 5' UTR mRNA reporter, plate reader; inhibition, % (no concentration beside the values); actives 0.35% (n = 340,000); AID 488862; in the data active means inhibition above about 52%; further: 0 = median of the neutral control wells
# CCHFV vOTU inh: CCHFV vOTU protease inhibition; Pep-AMC fluorescence; inhibition, % at 11.5 µM; actives 0.55% (n = 370,000); AID 651958; in the data active means inhibition above about 30%; further: 0% = vehicle wells with enzyme and 100% = no enzyme wells
# PrPC TRFRET cf: cell surface PrPC inhibition, TR-FRET confirmation | actives 65% (n = 1,500) | cell surface PrPC level | inhibition, % at 13.8 µM | shares compounds with PrPC TRFRET; in the data active means inhibition above about 25%
# LD9 tox: kills or reduces viability of LD9 cells in PrPc counter-screen; actives 29% (n = 1,500); shares compounds with PrPC TRFRET; inhibition, % at 13.8 µM; LD9 cells cytotoxicity, luminescence viability; in the data active means inhibition above about 9.5%
# * hit, by the source's call; . = no result shown. A selection: hits, their analogues and other compounds. The true share with any hit is near 1.3%.
SMILES,3CLpro inhibitor,PrPC TRFRET,PrP 5UTR inh,CCHFV vOTU inh,PrPC TRFRET cf,LD9 tox
Cn1nnnc1SCc1nc2scc(-c3ccccc3)c2c(=O)[nH]1,1,12,-31,3,.,.
N#CC(C#N)=C(Nc1ccc(F)cc1)SCc1cccc(F)c1,-5,28*,-4,3,33*,35*
CC1(C)NC(=O)N(CC(O)COc2ccc(-c3ccc(C#N)cc3)cc2)C1=O (stereo unspecified),0,30*,-3,-9,14,9
Cc1ccc(-c2nn(C)c(=O)c3ccccc23)cc1S(=O)(=O)NCCN(C)C,1,-10,-17,-2,.,.
O=C(COc1cccc2cccnc12)Nc1cccc(S(=O)(=O)N2CCCC2)c1,.,31*,3,14,5,0
Nc1c(C(=O)Nc2ccc3c(c2)OCCO3)nnn1Cc1cccc(Br)c1,.,29*,-70,0,21,-4
Cc1cc(F)ccc1S(=O)(=O)Nc1c(C)n(C)n(-c2ccccc2)c1=O,-6,8,-23,-4,.,.
Nc1cc(=O)[nH]c(SCc2cccc3ccccc23)n1,1,6,-7,-8,.,.
COCCn1c(SCC(=O)Nc2cccc(NC(C)=O)c2)nc2c([nH]c3ccccc32)c1=O,0,29*,-11,12,10,1
COc1ccc(OC)c(-c2csc(NC(=O)Cn3[nH]c(=O)c4ccccc4c3=O)n2)c1,1,27*,2,-5,25*,38*
Cc1ccccc1Cn1cc(NC(=O)c2cc(-c3ccco3)on2)cn1,7,30*,-19,-5,16,5
Cc1ccc(CN2CCCCC(NC(=O)Nc3ccccc3-c3ccccc3)C2=O)cc1 (stereo unspecified),.,30*,.,14,18,-3
CCCCN1C(=O)C(CC(=O)NCCCCc2ccccc2)CC(C(=O)N2CCOCC2)=C1C (stereo unspecified),.,7,.,-4,.,.
COc1ccc2[nH]c3c(=S)nc[nH]c3c2c1,1,85*,-25,-1,104*,1
COc1ccc(-c2cc(NC(C)=O)c3ncc(-c4ccc(F)cc4)n3c2)cc1OC,.,-4,.,9,.,.
Cc1ccc(NC(=O)N2CCN(c3ccccn3)CC2)cc1,8,0,-17,-7,.,.
Cc1nn(-c2cccc(Cl)c2)c2c1C(c1ccncc1)C(C#N)=C(N)O2 (stereo unspecified),11,-7,-26,20,.,.
CCOC(=O)c1ccc(NC(=O)c2nc(S(=O)(=O)Cc3ccccc3)ncc2Cl)cc1,0,1,-5,5,.,.
c1ccc(-c2nnc(-c3ccco3)o2)cc1,2,-4,-56,7,.,.
COc1ccc(NC(=O)c2cccc(-c3ccc(O)cc3)c2)cn1,1,33*,-27,-10,14,5
CCOC(=O)CSc1ccc2ccccc2n1,3,28*,-10,-6,61*,-7
Cc1ccc(C(=O)N2CCN(c3ccc(NC(=O)c4cccnc4)cc3)CC2)cc1,3,0,-8,9,.,.
COc1cc2nc(CN3CC=C(c4ccccc4)CC3)[nH]c(=O)c2cc1OC,.,24*,-19,-5,47*,25*
CCOc1cc(C(=S)N2CCCC2)ccc1OCc1ccccc1,0,27*,16,3,7,-5
Cc1ccc(C(=O)NCCNc2ccc(Cl)cc2[N+](=O)[O-])o1,7,-31,0,-9,.,.
SMILES,3CLpro inhibitor,PrPC TRFRET,PrP 5UTR inh,CCHFV vOTU inh,PrPC TRFRET cf,LD9 tox
CC(C)C[C@@H](CN1CCCC1CN1C(=S)NC[C@@H]1Cc1ccccc1)N1C[C@H](Cc2ccc(O)cc2)N(CCc2ccccc2)C1=S (stereo partly specified),.,-13,.,15,.,.
CO[C@H]([C@H](C)/C=C/N(C)C=O)[C@@H](C)C(O)CC[C@H](C)[C@H](O)[C@H](C)[C@H]1OC(=O)/C=C/C(C)=C/C[C@H](O)C[C@@H]2C=CC[C@@H](C[C@H](OC)[C@@]3(CO3)[C@@H](OC)C[C@@H](OC)[C@@H]1C)O2 (stereo partly specified),.,26*,.,.,24,25*
CC1=C(C(=O)N(C)C)CC(CC(=O)NCc2cccc3ccccc23)C(=O)N1Cc1ccc(C(C)(C)C)cc1 (stereo unspecified),.,-3,.,9,.,.
O=C(COc1ccc2ccccc2c1Br)NC(=S)Nc1cccc(CO)c1,1,61*,-37,5,66*,-8
Cc1ccnc(SCCn2c(N3CC(C)OC(C)C3)nc3c2c(=O)n(C)c(=O)n3C)n1 (stereo unspecified),1,1,-25,14,.,.
O=C(Nc1cc(S(=O)(=O)N2CCOCC2)ccc1N1CCOCC1)c1ccccc1F,.,-7,-19,-7,.,.
COc1cc2sc3cc(NCCCN4CCOCC4)ccc3c(=O)c2cc1OC,.,-7,-49,-53,.,.
Cn1c2ccccc2c2cc(/C=N/NC(=O)c3ccc(N)cc3)ccc21,-18,5,-17,-1,.,.
CCS(=O)(=O)c1ncc(Cl)c(C(=O)Nc2ccc(S(=O)(=O)N3CCC(C)CC3)cc2)n1,4,79*,-6,24,38*,100*
CCCCOc1ccc(/C(O)=C2/C(=O)C(=O)N(Cc3cccnc3)C2c2ccncc2)c(C)c1 (stereo unspecified),0,45*,-13,6,70*,2
CC(C)(C)C(=O)/C(=C/c1ccncc1)n1cncn1,1,34*,-3,-3,1,44*
COc1cc(C=NO)nc(-c2ccccn2)c1,.,37*,44,0,33*,22*
Cc1cc(C)c2nc(SCC(=O)NNC(=O)c3ccco3)c(C)cc2c1,6,44*,-12,9,45*,-2
COc1cc2c(cc1OC)C(C)N(C(=O)c1c(-c3ccccc3)noc1C)CC2 (stereo unspecified),-1,10,-27,-9,.,.
COc1ccc(CCCNC(=O)C2(C)Cc3c(-c4ccc(NC(C)=O)cc4)ccnc3O2)cc1 (stereo unspecified),.,7,.,-7,.,.
O=C(NCCc1cn2ccccc2n1)c1cc(COc2ccc3ncccc3c2)on1,-5,25*,-1,14,40*,49*
CN(C)S(=O)(=O)Oc1cccc(C(=O)Nc2cccc(Cl)c2)c1,1,24*,-48,2,22,20*
CC(C)Sc1nc(N)nc(-c2cccs2)c1C#N,9,30*,-55,9,41*,3
CS(=O)(=O)c1cccc(C(=O)Nc2cccc(-c3nc4ccccc4[nH]3)c2)c1,-3,129*,-14,15,-4,20*
CCC(C)C(NC(=O)CCCNC(=O)CCC(=O)OC1O[C@H]2OC3(C)CC[C@H]4[C@H](C)CCC(C1C)C24OO3)C(=O)O (stereo partly specified),3,28*,-14,1,31*,22*
COc1ccc(CC(=O)Oc2ccc(C#N)cc2)cc1,7,-1,-49,-2,.,.
CCOC(=O)C1=C(COC(=O)c2sccc2C)NC(=O)NC1C (stereo unspecified),.,0,-3,13,.,.
OCC[C@H]1C[C@@H](O)[C@H](O)[C@]2(CCCCO2)O1,.,0,-14,-2,.,.
COc1ccc(CC(=O)NC(c2ccccc2)c2ccc(C)cc2)c(OC)c1 (stereo unspecified),4,30*,-26,12,28*,-9
O=C(NCC(=O)N1CCN(c2ccccc2)CC1)c1ccccc1,-4,1,-10,-14,.,.
